# Values joined by “and” are separate entries in the source; they are usually repeats but may differ in a detail not shown here. Equal values may be shown once. Where a name gives a salt, the structure may show the parent alone. Among all 5,800 compounds or so, about 620 (11%) showed activity. The sample as a whole holds a higher share of actives than the screen did. A number with no mark means an inactive call.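 The calls were made as follows: active = score above a cut-off or among the top three wells of a plate; in these data no inactive exceeds 0.85.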
# Test system: primary human hepatic stellate cells (donor 1)
# Test: scaled lipid accumulation score (0 = DMSO-like, 1 = nortriptyline-like); higher = stronger HSC inactivation (lipid re-accumulation), active = hit call of the paper
# Details: 48 h
# [1] = library stock concentration: 3.33 mM
# [2] = library stock concentration: 10 mM
# [3] = library stock concentration: 1 mM
# [4] = library stock concentration: 80 uM
# [5] = library stock concentration: 400 uM
# [6] = library stock concentration: 2 mM
structure (smiles),measurement,setting,value
Cc1ncc2ccccc2c1C#N [4-Cyano-3-methylisoquinoline],scaled lipid accumulation score,[1],≤ 0
"CC(=O)NC1[C@@H](O)OC(CO)[C@@H](O)[C@H]1O[C@H](C)C(=O)O (stereo in doubt) [Muramic acid, N-acetyl]",scaled lipid accumulation score,,≤ 0
CCC(=O)Oc1ccc2c(c1)CC[C@@H]1[C@@H]2CC[C@]2(C)[C@@H](OC(=O)CC)CC[C@@H]12,scaled lipid accumulation score,[2],≤ 0
Brc1c(Br)c(Br)c2n[nH]nc2c1Br [Casein Kinase II Inhibitor I],scaled lipid accumulation score,[1],≤ 0
CCCOc1ccc(C(=O)OCCN(CC)CC)cc1N [Proparacaine HCl],scaled lipid accumulation score,[1],≤ 0
same,scaled lipid accumulation score,[2],≤ 0
CCN(CCCCOC(=O)c1ccc(OC)c(OC)c1)C(C)Cc1ccc(OC)cc1 (stereo unspecified) [Mebeverine hydrochloride],scaled lipid accumulation score,,0.362
same,scaled lipid accumulation score,[2],≤ 0
CCCOc1ccc(C(=O)OCCN(CC)CC)cc1N [Proxymetacaine],scaled lipid accumulation score,[2],0.166
CCN(CC)CCOC(=O)c1cc(Cl)c(N)cc1OC [SDZ 205-557 hydrochloride],scaled lipid accumulation score,[2],0.003
CCN(CC)CCCCCCCCOC(=O)c1cc(OC)c(OC)c(OC)c1.Cl [TMB-8 hydrochloride],scaled lipid accumulation score,[2],1.03 (active)
CCN(CC)CCCCCCCCOC(=O)c1cc(OC)c(OC)c(OC)c1,scaled lipid accumulation score,library stock concentration: 12.6 mM,1.02 (active)
CCCOc1ccc(C(=O)OCCN(CC)CC)cc1N [Proparacaine hydrochloride],scaled lipid accumulation score,,≤ 0
same,scaled lipid accumulation score,library stock concentration: 6 mM,≤ 0
CCCCOc1cc(C(=O)OCCN(CC)CC)ccc1N [Oxybuprocaine HCl],scaled lipid accumulation score,[1],≤ 0
same,scaled lipid accumulation score,[2],0.338
CCCCOc1cc(C(=O)OCCN(CC)CC)ccc1N [Benoxinate hydrochloride],scaled lipid accumulation score,,0.276
"CCN(CC)CCOC(=O)c1cc(Cl)c(N)cc1OC [SDZ-205,557 hydrochloride]",scaled lipid accumulation score,[2],0.051
COc1ccc2cc(C(C#N)OC(=O)CC3OC3c3ccccc3)ccc2c1 (stereo unspecified),scaled lipid accumulation score,[3],0.017
C[N+](C)(C)[C@@H](Cc1c[nH]c(=S)[nH]1)C(=O)[O-] [Ergothioneine],scaled lipid accumulation score,library stock concentration: 8.7 mM,≤ -0.006
CN(C)CCCCC(=O)Nc1ccc(NC(=S)NC(=O)c2ccc(C(C)(C)C)cc2)cc1 [Tenovin-6] [listing 1 of 2 here],scaled lipid accumulation score,[1],1.18 (active)
CC(=O)Nc1ccc(NC(=S)NC(=O)c2ccc(C(C)(C)C)cc2)cc1 [Tenovin-1],scaled lipid accumulation score,[3],≤ 0
CN(C)CCCCC(=O)Nc1ccc(NC(=S)NC(=O)c2ccc(C(C)(C)C)cc2)cc1 [Tenovin-6] [listing 2 of 2 here],scaled lipid accumulation score,[3],0.143
same,scaled lipid accumulation score,[2],0.405
"O=C(O)C=Cc1cc(Br)c(Br)c(Br)c1Br [Casein Kinase II Inhibitor III, TBCA]",scaled lipid accumulation score,[1],≤ 0
Cc1cccc(-c2[nH]c(CNc3ccccc3F)nc2-c2ccc3ncnn3c2)n1,scaled lipid accumulation score,[4],≤ -0.001
same,scaled lipid accumulation score,[5],≤ -0.001
same,scaled lipid accumulation score,[6],≤ -0.001
same,scaled lipid accumulation score,[2],≤ -0.001
CCCCCCCCCCCCCCCCOC[C@@H](O)COP(=O)(O)O [1-Hexadecyl Lysophosphatidic Acid],scaled lipid accumulation score,[3],≤ 0
Cc1nc(N=Nc2ccc(C(=O)O)cc2)c(COP(=O)(O)O)c(C=O)c1O,scaled lipid accumulation score,[2],0.139
CCCCCCCCCCCCCCCCCC(=O)NCCS(=O)(=O)O [N-Stearoyl Taurine],scaled lipid accumulation score,[3],0.008
CNC(=O)c1ccc(C)c(-n2c(C)cc(OCc3ccc(F)cc3F)c(Br)c2=O)c1,scaled lipid accumulation score,[4],0.057
same,scaled lipid accumulation score,[5],0.038
same,scaled lipid accumulation score,[6],0.056
same,scaled lipid accumulation score,[1],0.014
same,scaled lipid accumulation score,[2],≤ 0 and ≤ -0.001
CCN(CCCOc1ccc2c(Nc3cc(CC(=O)Nc4cccc(F)c4)[nH]n3)ncnc2c1)CCOP(=O)(O)O [Barasertib],scaled lipid accumulation score,[4],0.022
same,scaled lipid accumulation score,[5],≤ -0.001
same,scaled lipid accumulation score,[6],0.115
same,scaled lipid accumulation score,[2],0.242
"CCC=CCC=CCC=CCCCCCCCCCC(=O)O [11(Z),14(Z),17(Z)-Eicosatrienoic Acid]",scaled lipid accumulation score,[3],≤ 0
O=S(=O)(c1ccccc1)c1cnc2c(N3CCNCC3)cccc2c1 [listing 1 of 2 here],scaled lipid accumulation score,[1],0.285
O=S(=O)(c1ccccc1)c1cnc2c(N3CCNCC3)cccc2c1 [listing 2 of 2 here],scaled lipid accumulation score,[2],0.994 (active)
Cc1ccc(Sc2ccccc2N2CCNCC2)c(C)c1,scaled lipid accumulation score,[1],0.769
same,scaled lipid accumulation score,[2],0.102
CCCCCCC[C@H](O)/C=C/[C@@H]1[C@@H](C/C=C\CCCC(=O)O)[C@@H](O)C[C@H]1O [20-ethyl Prostaglandin F2.alpha.],scaled lipid accumulation score,[3],≤ 0
NC(=O)Nc1cc(-c2cccc(F)c2)sc1C(=O)N[C@H]1CCCNC1 [listing 1 of 2 here],scaled lipid accumulation score,[1],0.879 (active)
NC(=O)Nc1cc(-c2ccccc2)sc1C(N)=O [IKK-2 Inhibitor XI],scaled lipid accumulation score,[1],≤ 0
NC(=O)Nc1cc(-c2cccc(F)c2)sc1C(=O)N[C@H]1CCCNC1 [listing 2 of 2 here],scaled lipid accumulation score,[4],≤ 0
same,scaled lipid accumulation score,[5],0.06 and ≤ -0.005
same,scaled lipid accumulation score,[6],0.23 and 0.444
same,scaled lipid accumulation score,[2],0.559 and 0.276
CNCC(O)c1ccc(O)c(O)c1 (racemic) [(+/-)-Epinephrine hydrochloride],scaled lipid accumulation score,[2],≤ 0
"CCCCC[C@H](O)CC[C@@H]1[C@@H](C/C=C\CCCC(=O)O)[C@@H](O)C[C@H]1O [13,14-dihydro Prostaglandin F2.alpha.]",scaled lipid accumulation score,[3],≤ 0
CCCCC[C@H](O)/C=C/[C@@H]1[C@@H](CCCCCCC(=O)O)[C@@H](O)C[C@H]1O [Prostaglandin F1.alpha.],scaled lipid accumulation score,[3],≤ 0
O=P(O)(O)OC1[C@@H](O)[C@H](O)C(O)[C@H](O)[C@@H]1O (stereo partly drawn) [D-myo-Inositol-3-phosphate (sodium salt)],scaled lipid accumulation score,[3],0.009
Fc1cc(-c2ccnc(Nc3ccc(-n4cnc(N5CCOCC5)n4)cc3)n2)cc(N2CCOCC2)c1,scaled lipid accumulation score,[4],0.394
same,scaled lipid accumulation score,[5],0.734
same,scaled lipid accumulation score,[6],0.178
same,scaled lipid accumulation score,[2],0.442
Cc1nc(N)sc1-c1ccnc(Nc2ccc(N3CCOCC3)cc2)n1 [listing 1 of 3 here],scaled lipid accumulation score,[2],1.07 (active)
Cc1ncc(-c2ccnc(Nc3ccc(S(C)(=O)=O)cc3)n2)n1C(C)C,scaled lipid accumulation score,[4],0.708
same,scaled lipid accumulation score,[5],0.763
same,scaled lipid accumulation score,[6],0.527
same,scaled lipid accumulation score,[1],0.078
same,scaled lipid accumulation score,[2],0.329 and 0.334
Cc1nc(N)sc1-c1ccnc(Nc2ccc(N3CCOCC3)cc2)n1 [listing 2 of 3 here],scaled lipid accumulation score,[5],≤ -0.005
same,scaled lipid accumulation score,[6],≤ -0.005
same,scaled lipid accumulation score,[1],≤ 0
Cc1nc(N)sc1-c1ccnc(Nc2ccc(N3CCOCC3)cc2)n1 [listing 3 of 3 here],scaled lipid accumulation score,[2],1.02 (active)

# Reference: the supplement of paper PMC9135407
